# Compound activity from PubChem BioAssay.
# USP8 inh – inhibitors of human USP8 deubiquitinase | Ubiquitin carboxyl-terminal hydrolase 8 (Homo sapiens), P40818 | purified USP8, Ub-rhodamine cleavage fluorescence, 30 min | inhibition, % at 20 µM | hit rate 4.2% among 47,000
# USP17 inh – inhibitors of human USP17 deubiquitinase; purified USP17, Ub-rhodamine cleavage fluorescence, 3 h; hit rate 6.5% among 47,000; inhibition, % at 50 µM; AID 1645855, 2021; Ubiquitin carboxyl-terminal hydrolase 17-like protein 5 (Homo sapiens), A8MUK1
# Target sequence (A8MUK1 whole entry, looked up): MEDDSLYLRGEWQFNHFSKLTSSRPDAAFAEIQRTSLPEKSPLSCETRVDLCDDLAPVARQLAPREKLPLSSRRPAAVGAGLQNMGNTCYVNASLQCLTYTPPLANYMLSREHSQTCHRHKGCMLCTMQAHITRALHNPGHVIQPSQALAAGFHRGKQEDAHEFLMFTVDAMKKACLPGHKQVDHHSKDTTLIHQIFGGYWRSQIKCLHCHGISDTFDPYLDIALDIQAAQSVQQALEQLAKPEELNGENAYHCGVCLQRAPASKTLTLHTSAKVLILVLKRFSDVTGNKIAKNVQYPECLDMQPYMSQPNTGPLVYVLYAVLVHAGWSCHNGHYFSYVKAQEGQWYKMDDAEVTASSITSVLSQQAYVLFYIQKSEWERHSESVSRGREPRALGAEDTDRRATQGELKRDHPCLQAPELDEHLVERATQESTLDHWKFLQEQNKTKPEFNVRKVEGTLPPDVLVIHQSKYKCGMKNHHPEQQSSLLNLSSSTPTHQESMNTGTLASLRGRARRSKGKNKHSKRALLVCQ
# USP28 block – inhibitors of human USP28 deubiquitinase | purified USP28, Ub-rhodamine cleavage fluorescence, 30 min | AID 1645857, 2021 | Ubiquitin carboxyl-terminal hydrolase 28 (Homo sapiens), Q96RU2 | inhibition, % at 25 µM | hit rate 3% among 47,000
# USP30 block – inhibitors of human USP30 deubiquitinase; Ubiquitin carboxyl-terminal hydrolase 30 (Homo sapiens), Q70CQ3; purified USP30, Ub-rhodamine cleavage fluorescence; inhibition, % at 25 µM; hit rate 5.3% among 47,000; AID 1645860, 2021
# * marks the source's active call; other numbers are inactive results; . = no result shown. A selection: hits, their analogues and other compounds. The true share with any hit is near 13%. No stated cut-off is given here; in the data, active means inhibition above about 30%; inactive means the rest.
SMILES,USP8 inh,USP17 inh,USP28 block,USP30 block
COc1ccc(NS(=O)(=O)c2cc(NC(=O)CC(=O)c3ccc([N+](=O)[O-])cc3)ccc2Cl)cc1,57.8*,49.4*,0.2,19.4
CC(Sc1nnc(-c2ccccc2Br)o1)C(=O)Nc1cccc(Cl)c1 (configuration not stated),17.7,22.5,22.7,43.3*
Cc1cc(=O)n(CC(=O)NCc2ccc(F)cc2)c(N2CCCCC2)n1,-10.8,-1.8,-3.0,1.9
O=C(CC(c1cccc(F)c1)n1cccc1)Nc1ccc(F)c(Cl)c1 (configuration not stated),25.1,46.0*,25.8,35.5*
CC(CCc1ccccc1)NC(=O)Cn1cccc1C(=O)c1ccccc1 (configuration not stated),15.0,14.4,38.1*,14.9
O=C(/C=C\c1ccc2c(c1)OCO2)Nc1c2c(nn1-c1ccc(Cl)cc1)CS(=O)(=O)C2,23.4,57.1*,35.9*,46.7*
COc1ccc(-c2nnc(NC(=O)CSc3ccc(C)cc3)o2)cc1,-315.2,-13.5,-11.2,0.3
Cc1cccc2c(=O)n(C3CCN(S(=O)(=O)c4ccccc4)CC3)cnc12,-3.4,43.7*,3.1,9.1
CC(=O)Nc1ccc(O)c(-c2nc3cc(C)ccc3o2)c1,-4.7,50.8*,8.6,-39.3
Cn1nc(C(=O)Nc2ccc(F)cc2)c2c1-c1ccccc1S(=O)(=O)C2,-4.8,1.3,1.1,-5.2
Cc1ccccc1S(=O)(=O)N1CCC(n2cnc3ccccc3c2=O)CC1,1.4,-3.5,-5.4,-2.7
COc1cccc(N2CCN(c3ccc4nnc(CCC(=O)NCCC5=CCCCC5)n4n3)CC2)c1,69.2*,.,1.7,8.1
Cc1nc2nc(CNc3ccccc3)nn2c(C)c1Cl,21.6,13.2,46.9*,20.7
Cn1ccc2ccn(CC(=O)Nc3cccc(Cl)c3)c(=O)c21,0.7,20.6,13.0,-0.1
c1ccc(-c2noc(-c3ccc(N4CCCCC4)nn3)n2)cc1,-0.1,24.1,8.0,8.2
COc1ccc(Cn2ccc(-c3ccccc3)c(C#N)c2=O)cc1,3.5,15.7,20.2,21.0
CCOC(=O)CSc1nc2nccnc2c(=O)n1Cc1ccccc1Cl,-40.5,9.0,12.8,11.4
CC(OC(=O)c1ccccc1Sc1ccccc1C#N)C(=O)Nc1cccc([N+](=O)[O-])c1 (configuration not stated),4.1,25.6,27.3,36.4*
N#Cc1c(-c2ccccc2)ccn(Cc2cccc(C(F)(F)F)c2)c1=O,17.3,52.9*,16.5,44.0*
O=C(C1CCCN(Cc2ccccn2)C1)N1CCN(Cc2ccccc2)CC1 (configuration not stated),1.9,4.4,0.0,2.0
COc1ccc(-n2nnc(C(=O)Nc3ccc(F)cc3)c2C)cc1,2.2,50.2*,3.9,16.9
CCn1cnc2cc(NCc3cccc(OC)c3O)ccc21,40.1*,6.7,5.1,-12.5
Fc1ccc(-c2nc(-c3cnccn3)no2)c(Cl)c1,1.2,19.3,12.1,35.8*
O=C(Oc1ccc(-c2cnc3ccccc3n2)cc1)c1ccc(F)cc1,0.9,65.5*,-3.6,-1.8
CCOCCn1c(SCC(=O)OCc2ccccc2)nc2c1c(=O)[nH]c(=O)n2C,-2.4,0.3,9.3,15.7
SMILES,USP8 inh,USP17 inh,USP28 block,USP30 block
O=C(O)c1ccc(COc2ccc(OC(F)(F)F)cc2)o1,2.8,8.5,10.3,2.9
COc1ccc(NC(=O)Cc2ccccc2)cc1S(=O)(=O)Nc1ccccc1Cl,9.1,4.5,11.3,13.9
Cc1cc(-c2ccc(S(=O)(=O)NCc3ccccc3C)s2)on1,18.3,35.4*,18.9,37.0*
Cc1ccccc1NC(=O)CN1CCC(c2nc3ccccc3[nH]2)CC1,4.9,0.1,0.0,6.6
Cc1nc(N2CCN(c3ccc(Cl)cc3)CC2)c2oc3ccccc3c2n1,63.4*,25.5,5.2,23.3
COc1ccc(CCNC(=O)Cn2cncn2)cc1OC,0.3,-1.7,-7.7,3.6
COc1ccccc1C(=O)Nc1cc(-c2ccc(F)c(F)c2)no1,17.4,33.4*,8.7,44.0*
